Drawing on PubChem BioAssay (NCI), this text covers growth for 7 compounds.

Common to all, as to assay: NCI-60 one-dose screen, 48 h (100 = growth as untreated, 0 = no growth, -100 = all killed)
One experiment deals with DU-145 prostate. As to conditions: 10 µM unless noted.
In a further experiment the test system is K-562 leukemia. The settings on record: 10 µM unless noted.
In the next experiment the test system is MALME-3M melanoma. As to conditions: 10 µM unless noted.
The next experiment concerns MDA-MB-231 breast. The settings on record: 10 µM unless noted.
Another experiment relates to RXF 393 renal. The settings on record: 10 µM unless noted.
The test system of the next experiment is SF-268 CNS. The settings on record: 10 µM unless noted.
The next experiment deals with SF-295 CNS. As to conditions: 10 µM unless noted.
Another experiment deals with SF-539 CNS. The settings on record: 10 µM unless noted.
Another experiment has as its system UACC-257 melanoma. As to conditions: 10 µM unless noted.
A further experiment has as its system M14 melanoma. The settings on record: 10 µM unless noted.
For a further experiment, the system named is HCT-15 colon. As to conditions: 10 µM unless noted.
A further experiment relates to HT29 colon. As to conditions: 10 µM unless noted.
A further experiment has as its system SNB-75 CNS. As to conditions: 10 µM unless noted.
The subject of the next experiment is SNB-19 CNS. As to conditions: 10 µM unless noted.
In the next experiment the test system is U251 CNS. The settings on record: 10 µM unless noted.
A further experiment has as its system PC-3 prostate. The settings on record: 10 µM unless noted.
In a further experiment the test system is SK-MEL-5 melanoma. The settings on record: 10 µM unless noted.
A further experiment relates to UACC-62 melanoma. As to conditions: 10 µM unless noted.
The subject of a further experiment is LOX IMVI melanoma. As to conditions: 10 µM.
For the next experiment, the system named is SK-MEL-28 melanoma. As to conditions: 10 µM unless noted.

About 83,000 compounds went through this panel and 20% of them were active in at least one assay; those are over-represented in the sample as a whole.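 For each line, cells grew in 96-well plates with the test compound present at a single concentration for 48 hours.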 Unmarked numbers belong to inactive results. The source made the active and inactive calls. Rule for the calls: active = growth percent below 10; inactive = the rest.

As to `COc1ccc(C(=O)/C=C/c2ccc(OCc3ccc(F)cc3)c(OC)c2)cc1OC`, the growth is 1.63% (active) in the experiment with DU-145 prostate; 7.71% (active) in the experiment on K-562 leukemia; 61.4% with MALME-3M melanoma; 11.1% in the experiment with MDA-MB-231 breast; 18.7% in the experiment on RXF 393 renal; 24.3% in the experiment with SF-268 CNS. Besides, the growth with SF-295 CNS was 15.6%; in the experiment with SF-539 CNS, -38.6% (active); with UACC-257 melanoma, 33.6%; in the experiment with M14 melanoma, 38.1%; with HCT-15 colon, 10.2%; with HT29 colon it was 10.7%. Moreover, the growth in the experiment on SNB-75 CNS was -15% (active); in the experiment on SNB-19 CNS, 15.4%; in the experiment on U251 CNS, 10.1%; in the experiment with PC-3 prostate it was 24%; in the experiment with SK-MEL-5 melanoma, 17.8%; in the experiment with UACC-62 melanoma, 18.8%.

As to `CC(=O)OCC1OC(OC2C(COC(C)=O)OC(n3cc(COc4ccc5ccc(=O)oc5c4)nn3)C(OC(C)=O)C2OC(C)=O)C(OC(C)=O)C(OC(C)=O)C1OC(C)=O` (configuration not stated), the growth is 108% with DU-145 prostate; 92.1% with K-562 leukemia; 101% in the experiment on MALME-3M melanoma; 101% in the experiment on MDA-MB-231 breast; 90.5% with RXF 393 renal; 91.8% in the experiment with SF-268 CNS. In addition, the growth with SF-295 CNS is 113%; in the experiment on SF-539 CNS it was 100%; with UACC-257 melanoma it was 112%; in the experiment on M14 melanoma, 107%; with HCT-15 colon, 102%; in the experiment on HT29 colon, 114%. Further, the growth in the experiment with SNB-75 CNS is 69.2%; in the experiment with SNB-19 CNS, 100%; in the experiment with U251 CNS, 106%; in the experiment with PC-3 prostate it was 98.8%; with SK-MEL-5 melanoma it was 99.2%; in the experiment on UACC-62 melanoma it was 94.2%. Moreover, the growth in the experiment with LOX IMVI melanoma is 104%.

Take `COc1ccc(/C=N/NC(=O)Cn2nc(Cc3ccc(OC)cc3)c3onc(C)c3c2=O)cc1`: the growth in the experiment on DU-145 prostate was 64%; in the experiment on K-562 leukemia, 53.9%; with MALME-3M melanoma it was 50.8%; in the experiment on MDA-MB-231 breast, 57.8%; in the experiment with RXF 393 renal, 2.21% (active); in the experiment with SF-268 CNS it was 65.4%. In addition, the growth in the experiment with SF-295 CNS is 48.2%; in the experiment with SF-539 CNS it was 47.6%; in the experiment on UACC-257 melanoma, 77%; with M14 melanoma, 63.9%; in the experiment on HCT-15 colon, 70.2%; with HT29 colon, 38.1%. The growth was 26.9% in the experiment on SNB-75 CNS; 56.3% in the experiment on SNB-19 CNS; 54.6% in the experiment on U251 CNS; 23.2% in the experiment with PC-3 prostate; 91.6% in the experiment on SK-MEL-5 melanoma; 48.5% with UACC-62 melanoma. In addition, the growth was 10.6% in the experiment with LOX IMVI melanoma and 29.8% with SK-MEL-28 melanoma.

Turning to `CN(C)c1nc(NCCNS(=O)(=O)c2ccc(C3=Nc4c(N)nc(N)nc4NC(c4ccccc4)C3)cc2)nc(Nc2ccc(F)cc2)n1` (configuration not stated), the growth was 58% with DU-145 prostate; 7.64% (active) with K-562 leukemia; 36.6% in the experiment with MALME-3M melanoma; 20.7% in the experiment with MDA-MB-231 breast; 13.4% with RXF 393 renal; 46.9% with SF-268 CNS. Further, the growth in the experiment with SF-295 CNS was 42.6%; with SF-539 CNS, -7.62% (active); in the experiment with UACC-257 melanoma, 70.8%; in the experiment on M14 melanoma, 49.4%; in the experiment with HCT-15 colon it was 37.4%; in the experiment on HT29 colon, 18.3%. In addition, the growth in the experiment on SNB-75 CNS was 62.5%; with SNB-19 CNS, 56.6%; in the experiment on U251 CNS, 36.4%; in the experiment with PC-3 prostate, 26.5%; in the experiment with SK-MEL-5 melanoma it was 33.7%; in the experiment on UACC-62 melanoma, 55.9%. In the experiment on LOX IMVI melanoma, the growth is 3.29% (active).

On to `Cc1cc2c(cc1Cl)C(=O)/C(=C/c1ccc(F)cc1)O2`, for which the growth in the experiment with DU-145 prostate was 118%; with K-562 leukemia, 77.6%; in the experiment on MALME-3M melanoma, 100%; in the experiment with MDA-MB-231 breast, 90.1%; with RXF 393 renal, 95.7%; with SF-268 CNS, 117%. For the same compound, the growth was 98.9% in the experiment with SF-295 CNS; 85.9% with SF-539 CNS; 106% with UACC-257 melanoma; 96.8% in the experiment with M14 melanoma; 97.8% in the experiment on HCT-15 colon; 102% in the experiment with HT29 colon. The growth in the experiment on SNB-75 CNS is 95%; in the experiment on SNB-19 CNS it was 90.3%; with U251 CNS, 89.9%; in the experiment with PC-3 prostate, 91.1%; in the experiment with SK-MEL-5 melanoma it was 93%; in the experiment on UACC-62 melanoma, 76.6%.

With `COc1ccc(NC(=O)[C@@H](N)Cc2ccccc2)cc1C(=O)Nc1cccc(C2CC(=O)c3c(cc(OC)c(OC)c3OC)O2)c1` (some centres not stated), the growth with DU-145 prostate is 58.1%; in the experiment on K-562 leukemia, 17.5%; in the experiment on MALME-3M melanoma, 66%; in the experiment on MDA-MB-231 breast, 63%; in the experiment with RXF 393 renal, 73.7%; in the experiment on SF-268 CNS, 60.5%. For the same compound, the growth is 127% with SF-295 CNS; 82.4% in the experiment on SF-539 CNS; 95.5% in the experiment on UACC-257 melanoma; 65% with M14 melanoma; 37.7% with HCT-15 colon; 73.4% in the experiment with HT29 colon. Besides, the growth with SNB-75 CNS is 108%; in the experiment on SNB-19 CNS, 79%; in the experiment with U251 CNS, 60.2%; with PC-3 prostate, 38.8%; with SK-MEL-5 melanoma, 46.5%; with UACC-62 melanoma, 49.7%. The growth was 25.1% in the experiment with LOX IMVI melanoma and 73.2% in the experiment on SK-MEL-28 melanoma.

As for `COc1ccc(NC(=O)Cn2c(O)c(N=Nc3ccc(S(N)(=O)=O)cc3)c3ccccc32)cc1`, the growth in the experiment with DU-145 prostate is 82.4%; in the experiment with K-562 leukemia, 40.8%; in the experiment with MALME-3M melanoma it was 29.8%; in the experiment on MDA-MB-231 breast, -22.1% (active); in the experiment on RXF 393 renal it was 82.7%; in the experiment with SF-268 CNS it was 69.1%. In addition, the growth is 22.1% in the experiment with SF-295 CNS; 23.4% with SF-539 CNS; 67% with UACC-257 melanoma; 27.4% in the experiment with M14 melanoma; 79% with HCT-15 colon; -2.87% (active) in the experiment on HT29 colon. Further, the growth with SNB-75 CNS is 59.7%; in the experiment on SNB-19 CNS, 23%; in the experiment on U251 CNS, -32.5% (active); with PC-3 prostate, 14.4%; with SK-MEL-5 melanoma, 62.3%; in the experiment on UACC-62 melanoma it was 20.7%.
